Screens deposited in PubChem by The Scripps Research Institute Molecular Screening Center.
DAX1 inh-1: inhibitors of DAX1 repression of SF-1 activated StAR promoter; AID 652010; 370,000 compounds, 1.1% hits; inhibition, % at 6.8 µM; HEK293T StAR-luciferase reporter, SF-1/DAX-1 repression relief;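 active = inhibition above the mean over all tested compounds plus 3 SD, cut at about 3.6% in these data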;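 note: 0% = DAX-1 cells with DMSO and 100% = cells lacking DAX-1 with DMSO; higher inhibition means more luminescence from relief of DAX-1 repression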
hcDAF12 agonist: activates DAF-12 receptor from parasite H. contortus; HEK293 hcDAF-12 lit1-tk-luc reporter, luminescence; 0% DMSO, 100% Δ7-dafachronic acid; activation, % at 6.8 µM; 370,000 compounds, 1.4% hits;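 active = activation above the mean of all tested compounds plus 3 SD, cut at about 5.5% in these data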;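 note: 100% = response to 3 µM Δ7-dafachronic acid high control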
hgDAF12 agonist: activates the H. glycines DAF-12 receptor ligand-binding domain. HEK293 GAL4-hgDAF12 UAS-luciferase reporter, agonist luminescence; normalized to butyrate control. activation, % at 6.8 µM. 370,000 compounds, 1.8% hits;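 active = activation above a cutoff set at the mean of all screened compounds plus 3 SD, cut at about 10% in these data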;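 note: 0% = DMSO wells and 100% = sodium butyrate wells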
ssDAF-12 act: S. stercoralis DAF-12 activation, primary screen; 370,000 compounds, 1% hits; activation, % at 6.8 µM; HEK293 ssDAF-12/GRIP1 lit1-tk-luc reporter, luminescence; % of 3 µM dafachronic acid response;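 active = activation above the mean over all tested compounds plus 3 SD, cut at about 0.9% in these data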;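 note: 0% = DMSO-only wells and 100% = 3 µM delta7-dafachronic acid wells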
DAX1 inh-2: inhibits human nuclear receptor DAX1; 340,000 compounds, 0.99% hits; HEK293 Gal4-DAX1 luciferase reporter, luminescence; inhibition, % at 6.75 µM; AID 504766; P51843;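 active = inhibition above the mean over all tested compounds plus 3 SD, cut at about 4.2% in these data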;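 note: 0% = DAX1-transfected cells with DMSO and 100% = empty-vector control cells with DMSO; inhibition shows as a rise in luminescence from relieved DAX1 repression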
DAX1 conf: NR0B1 (human) inhibition, confirmation. AID 652134. inhibition, % at 6.8 µM. HEK293T StAR-promoter luciferase reporter, SF-1/DAX-1 repression. 2,400 compounds, 87% hits. shares compounds with DAX1 inh-1;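 active = inhibition above the average of every tested compound plus 3 SD, cut at about 3.8% in these data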;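 note: 0% = DAX-1 cells with DMSO and 100% = no DAX-1 control cells with DMSO; active compounds raise luminescence by relieving repression of the StAR reporter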
Target sequence (P51843 whole entry, looked up): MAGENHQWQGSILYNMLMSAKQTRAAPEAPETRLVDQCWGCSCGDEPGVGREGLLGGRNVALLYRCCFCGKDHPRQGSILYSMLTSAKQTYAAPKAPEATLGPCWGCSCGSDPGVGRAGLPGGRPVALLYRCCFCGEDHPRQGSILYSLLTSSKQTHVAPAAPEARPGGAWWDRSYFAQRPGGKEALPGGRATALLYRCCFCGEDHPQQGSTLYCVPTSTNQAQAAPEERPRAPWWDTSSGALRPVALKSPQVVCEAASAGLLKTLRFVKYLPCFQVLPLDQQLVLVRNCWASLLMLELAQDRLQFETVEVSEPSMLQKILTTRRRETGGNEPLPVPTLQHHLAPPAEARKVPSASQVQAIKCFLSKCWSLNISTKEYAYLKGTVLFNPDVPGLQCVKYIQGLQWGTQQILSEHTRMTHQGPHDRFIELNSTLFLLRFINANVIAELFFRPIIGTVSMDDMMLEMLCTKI
SF1 AF2mut Luc: counter-screen for DAX1 inhibitors: nonselective inhibitors with SF-1 AF2 mutant; inhibition, % at 6.8 µM; 2,400 compounds, 78% hits; shares compounds with DAX1 inh-1; HEK293 StAR-luciferase, luminescence;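 active = inhibition above the mean of all tested compounds plus 3 SD, cut at about 3% in these data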;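 note: 0% = DAX-1 transfected cells with DMSO and 100% = cells without DAX-1 with DMSO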
* marks the source's active call; other numbers are inactive results; · = no result given. A selection: hits, their analogues and other compounds. The true share with any hit is near 4.1%.

SMILES	DAX1 inh-1	hcDAF12 agonist	hgDAF12 agonist	ssDAF-12 act	DAX1 inh-2	DAX1 conf	SF1 AF2mut Luc
CCCCC[C@@H](C)N1C[C@H](COCc2ccccc2)Oc2cc(N3CCC[C@@H]3COC)ccc2S1(=O)=O	5.1*	1.6	6.9	-0.1	·	5.7*	4.3*
O=[N+]([O-])c1ccc(CSc2nnc(-c3cccc(Cl)c3)n2Cc2ccco2)cc1	-2.9	-4.7	-1.2	-1.9	·	·	·
CCn1cc(Cl)c(C(=O)Nc2ccc3c(c2)OCCO3)n1	6.1*	2.1	13.0*	0.9	1.2	9.7*	5.5*
Nc1c(C(=O)Nc2ccc3c(c2)OCCO3)nnn1Cc1cccc(F)c1	7.7*	0.1	6.9	-0.8	1.9	9.4*	5.3*
CCOC(=O)[C@]12CCCC3=C1N(CCC3)C(=O)[C@@H](CC(=O)NCc1ccc(C)o1)C2	-0.7	-1.2	3.8	-1.4	·	·	·
C[C@H]1[C@@H](Cc2cc(Cl)cc(Cl)c2)N(c2ccccc2)c2ccccc2CN1Cc1ccccc1	5.0*	-0.2	4.1	-0.7	·	-2.0	-1.1
Cc1ccc(NC(=O)c2ccc3snnc3c2)cc1C	6.5*	2.8	7.1	-0.3	1.2	9.4*	-0.5
S=C(c1ccccc1)N1CCSCC1	0.1	0.6	-0.8	-1.0	-0.8	·	·
CN(C(=O)c1cc(COc2c(F)cccc2F)on1)C1CCOC1 (stereo unspecified)	5.1*	2.9	5.2	-1.1	0.8	-0.8	1.8
O=C(NNC(=S)Nc1cccc(Cl)c1)c1ccccc1	5.3*	3.0	6.5	0.1	1.1	4.8*	4.0*
CCOc1cccc(/C=N\NC(=O)c2cnccn2)c1O	-0.1	3.2	-0.2	-0.5	·	·	·
O=C(Nc1ccc(C(=O)N2CCCCC2)cc1)C1=CSCCO1	6.2*	1.1	5.4	0.9	3.4	4.7*	1.6
COc1ccc(COC[C@H](C)N2C[C@@H](C)[C@H](CN(C)S(=O)(=O)c3ccc(F)cc3)OCCCC[C@H](C)Oc3ccc(NC(=O)Nc4ccccc4)cc3C2=O)cc1	·	-3.3	-2.2	-1.4	·	·	·
COC(=O)c1ccc2nc(-c3cccc(N)c3)cn2c1	5.6*	3.9	5.1	-1.1	-1.9	5.3*	1.6
COc1ccc(/C=C/c2cc(C(=O)O)c3ccccc3n2)cc1	4.5*	6.0*	12.8*	1.0*	-0.1	9.8*	3.2*
COc1ccc(CC(=O)N(Cc2ccccc2)c2ccccc2C(=O)Nc2cc(OC)ccc2OC)cc1	0.2	-2.8	-1.0	-1.3	·	·	·
CC(=O)Nc1cccc(-c2csc(Nc3ccccn3)n2)c1	4.5*	5.1	7.5	-0.5	1.6	12.3*	6.0*
Cc1cc(Cl)c2oc(C(=O)N(C)C3CCOC3)c(C)c2c1 (stereo unspecified)	6.6*	-0.2	3.5	-0.2	2.4	7.5*	2.2
O=C(CSc1ccccc1)NC1CCCCCC1	6.2*	6.3*	9.2	-0.2	0.5	7.7*	3.8*
CCOc1ccccc1NC(=O)c1cc2c(C)nn(-c3ccccc3)c2s1	0.3	-1.5	2.0	-1.4	·	·	·
Nc1c(C(=O)Nc2ccc3c(c2)OCCO3)nnn1Cc1cccc(Cl)c1	5.2*	2.1	2.6	-0.6	0.4	11.0*	4.3*
O=C(Cc1ccc2c(c1)OCO2)N1CCC(n2nc(-c3ccccc3)oc2=O)CC1	·	-3.6	-3.0	-1.9	·	·	·
CN(C(=O)[C@@H]1CC=C[C@@H]2CCN(C3CCCCC3)C(=O)[C@@H]21)c1ccccc1	·	-0.6	1.1	-1.1	·	·	·
COCCNC(=O)CN1CCOc2ccccc21	0.0	1.8	2.1	-1.4	0.2	·	·
FC(F)(F)c1ccccc1Cc1c(-c2ccc(Cl)cc2)nc2ccc(Cl)cn12	4.8*	1.1	11.6*	0.6	·	4.1*	3.8*
SMILES	DAX1 inh-1	hcDAF12 agonist	hgDAF12 agonist	ssDAF-12 act	DAX1 inh-2	DAX1 conf	SF1 AF2mut Luc
COc1ccc(Cn2c(NC(=O)c3ccccc3)nc(Cc3ccccc3)c2-c2ccccc2)c(OC)c1	-0.7	1.2	2.3	-1.2	·	·	·
COc1ccc(N=[N+]([O-])c2ccc(OC)cc2)cc1	7.9*	5.3	9.1	0.9	1.3	15.9*	6.8*
O=C(Nc1ccccc1F)c1ccc(C(=O)c2ccccc2)cc1	4.7*	2.8	11.7*	-1.0	0.9	7.0*	4.4*
CCCC[C@H]1C2CC(OC(=O)Nc3ccc(C#N)cc3)C(C2)[C@H]2CCCCN21 (stereo partly specified)	-0.4	-1.4	3.5	0.0	·	·	·
CC1CCN(CCCNC(=O)CCc2nnc3n(CCc4ccccc4)c(=O)c4ccccc4n23)CC1	5.7*	1.3	-2.6	-1.4	-0.1	-1.5	-0.2
COC(=O)C[C@H]1C[C@@H]2c3cc(NS(=O)(=O)c4ccc(OC)cc4)ccc3O[C@@H]2[C@H](CO)O1	-0.5	-2.1	1.0	-1.3	3.9	·	·
COc1ccc(C(=O)CSc2nccn2C)c(OC)c1	6.9*	2.7	11.1*	-0.3	1.1	5.5*	2.6
O=C(C1CCCCC1)n1ccc2ccc(-c3ccc4ccn(Cc5ccccc5)c4c3)cc21	-0.4	-1.5	0.8	-0.9	·	·	·
Cn1cc(CCNC(=O)c2ccc3nc(Cc4ccccc4F)oc3c2)cn1	5.0*	4.0	11.9*	-0.7	2.4	7.1*	5.8*
O=C(Nc1ccccn1)c1ccc(Cl)s1	5.2*	1.3	12.2*	-0.4	1.9	7.0*	6.2*
Cc1cccc(N(C)S(=O)(=O)c2ccc(-c3cnc(C4CC4)o3)cc2)c1	7.6*	-3.4	-4.9	-0.4	0.6	15.1*	-5.3
Cc1ccccc1NC(=O)C(C)N1C(=O)c2ccccc2C1=O (stereo unspecified)	-0.1	-1.0	2.4	-0.4	-1.3	·	·
CN(C)CCCNC(=O)c1c(N)[nH]c(C(=O)c2ccc(Br)cc2)c1-c1ccc(Br)cc1	3.2	0.1	0.0	-1.2	·	·	·
Cc1ccc(-c2noc(/C=C/c3ccccc3)n2)cc1	0.6	0.4	1.9	-1.1	1.9	·	·
O=C(NCCc1ccccc1)c1noc2c1CCc1ccccc1-2	0.1	-0.9	3.2	-1.1	0.8	·	·
CC(C)N1CCN(Cc2ccc(-c3ccccc3)cc2)CC1CCO (stereo unspecified)	0.2	-1.1	-1.7	-1.5	0.9	·	·
CC(C)(C)N1Cc2nnn(CC3CCCCC3)c2-c2cc(F)ccc2S1(=O)=O	1.6	-0.2	-3.9	-2.3	·	·	·
c1ccc(-n2ncc3c(NC4CCCCCC4)ncnc32)cc1	5.7*	-0.1	10.8*	-0.6	5.9*	10.2*	5.7*
c1ccc(-c2noc(-c3ccccc3-c3ccccc3)n2)cc1	-0.2	-0.8	-0.4	-0.9	-0.1	·	·
O=C(CSc1n[nH]c(=O)n1C1CC1)Nc1ccccc1	11.3*	-0.3	-1.2	-1.6	0.1	1.5	1.5
COc1ccc(C(=O)Nc2ccncc2)c(OC)c1	0.5	-1.2	-0.2	-1.2	0.9	·	·
